Results on 29 compounds are retold here after PubChem BioAssay (Tox21).

For assay [1], the target named is Thyrotropin receptor (Homo sapiens) (UniProt P16473). Description: qHTS assay to identify small molecule antagonists of the thyroid stimulating hormone receptor (TSHR) signaling pathway (AID 1259385; calls by dose curve; also: nearly all actives have a fitted effect of over 20% in size). In outline: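 TSHR-HEK293 cells (800/well) plated 18 h, then compounds with Ro20-1724 and TSH at 1.5 ng/mL final, 30 min at room temperature. cAMP quantified by HTRF (cAMP-d2/anti-cAMP-cryptate, 1 h); 15 concentrations in triplicate.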
Sequence of Thyrotropin receptor (Homo sapiens) (P16473 whole entry, looked up): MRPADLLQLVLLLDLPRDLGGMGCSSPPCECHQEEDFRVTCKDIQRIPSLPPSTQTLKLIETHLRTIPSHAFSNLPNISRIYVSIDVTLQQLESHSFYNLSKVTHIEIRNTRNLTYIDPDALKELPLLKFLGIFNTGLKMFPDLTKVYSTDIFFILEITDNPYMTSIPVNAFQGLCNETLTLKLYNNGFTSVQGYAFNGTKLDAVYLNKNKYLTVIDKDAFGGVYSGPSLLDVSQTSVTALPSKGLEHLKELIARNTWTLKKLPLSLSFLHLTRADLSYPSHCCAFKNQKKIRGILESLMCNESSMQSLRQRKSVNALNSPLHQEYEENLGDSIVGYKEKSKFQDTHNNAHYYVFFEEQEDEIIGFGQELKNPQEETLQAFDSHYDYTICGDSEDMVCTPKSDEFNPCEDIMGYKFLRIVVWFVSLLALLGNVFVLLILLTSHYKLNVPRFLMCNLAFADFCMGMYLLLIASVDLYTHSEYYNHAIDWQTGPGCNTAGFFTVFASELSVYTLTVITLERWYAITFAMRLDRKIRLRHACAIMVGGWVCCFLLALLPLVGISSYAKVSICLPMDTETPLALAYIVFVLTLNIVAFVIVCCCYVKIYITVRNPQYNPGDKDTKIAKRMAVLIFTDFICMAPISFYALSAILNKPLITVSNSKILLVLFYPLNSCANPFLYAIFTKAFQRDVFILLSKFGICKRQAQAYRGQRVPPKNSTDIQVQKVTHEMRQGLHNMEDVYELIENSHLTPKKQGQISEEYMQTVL
On the technique in general: Quantitative high-throughput screening tests each substance at several concentrations.

The target of assay [2] is Progesterone receptor (Homo sapiens) (UniProt P06401). The experiment in a line: qHTS assay to identify small molecule agonists of the progesterone receptor (PR) signaling pathway (AID 1346784; calls by dose curve; also: nearly all actives have a fitted effect of over 30% in size). In outline:
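HEK 293T PR-UAS-bla reporter cells, 2% charcoal-stripped FBS; 6 hr settle at 37C/5% CO2, compound (DMSO) 16 hr, LiveBLAzer B/G FRET substrate 2 hr RT, fluorescence intensity read.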

Assay [3] has the same target. The experiment in a line: qHTS assay to identify small molecule antagonists of the progesterone receptor (PR) signaling pathway (AID 1346795; active = well fitted inhibition curve with a large enough effect in the signal ratio in the repeat runs, not every such curve was filed as active; the % refers to the signal ratio). In outline:
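Beta-lactamase reporter, HEK293T PR-UAS-bla line; 2% charcoal-stripped FBS; 6 hr pre-incubation, 37C/5% CO2. Compound + R5020 1 nM final, 16 hr. LiveBLAzer B/G FRET substrate, 2 hr RT; fluorescence intensity read.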

Assay [4] can be described thus: qHTS assay to identify small molecule antagonists of the progesterone receptor (PR) signaling pathway - cell viability counter screen (AID 1346798). Also: series mostly up to about 92 µM; nearly all actives have a fitted effect of over 50% in size. In outline:
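Luminescence readout (CellTiter-Glo, 30 min, RT) of viability in PR-UAS-bla HEK293T cells exposed to compound and R5020 agonist for 16 hr at 37C, 5% CO2; run in the same wells as the beta-lactamase reporter read.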

Assay [5] can be described thus: qHTS assay to identify small molecule agonists of the progesterone receptor (PR) signaling pathway - cell viability counter screen (AID 1346799; calls by dose curve; also: nearly all actives have a fitted effect of over 45% in size; also: potency is read from the fitted curve at half-maximal effect). In outline:
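HEK293T PR-UAS-bla, 3,000 cells/well, 2% charcoal-stripped FBS; 6 h settle, compound 16 h at 37C/5% CO2; LiveBLAzer 2 h RT, then CellTiter-Glo 30 min RT, luminescence read.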

Assay [6] can be described thus: qHTS assay to identify small molecule antagonists of the TGF-beta/Smad signaling pathway - cell viability counter screen (AID 1346824). Also: nearly all actives have a fitted effect of over 50% in size. A digest of the protocol:
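SBE-bla HEK 293T cells, incubated overnight, then compound plus 0.25 ng/mL TGF-beta1 (stock added) for 5 hr at 37 C. Viability was read in the same wells by CellTiter-Glo luminescence after 30 min at room temperature.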

Assay [7] in a line: qHTS assay to identify small molecule agonists of the TGF-beta/Smad signaling pathway - cell viability counter screen (AID 1346829). Also: top concentration of the series differs between compounds; nearly all actives have a fitted effect of over 45% in size. In outline: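 HEK 293T SBE-bla line, 5 hr compound exposure at 37 C, multiplexed CellTiter-Glo viability read by luminescence.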
A short description of assay [8]: qHTS assay to identify small molecule agonists of the TGF-beta/Smad signaling pathway (AID 1346859; active = well fitted activation curve with a large enough effect in the signal ratio in the repeat runs, not every such curve was filed as active; the % refers to the signal ratio; also: series mostly up to about 77 µM). A digest of the protocol: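 Read-out: fluorescence at 460 and 530 nm (405 nm excitation) after a 2 hr room-temperature incubation with beta-lactamase FRET substrate. SBE-bla HEK 293T cells had been treated with test compounds for 5 hr at 37 C.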
Assay [9] has as its target Thyrotropin-releasing hormone receptor (Homo sapiens) (UniProt P34981). Description: qHTS assay to identify small molecule antagonists of the thyrotropin-releasing hormone receptor (TRHR) signaling pathway (AID 1346877; active = well fitted inhibition curve with a large enough effect in the repeat runs, not every such curve was filed as active; also: series mostly up to about 51 µM). In outline:
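Intracellular calcium fluorescence, read kinetically every second over 3 min, reports TRH-evoked signalling in HEK293 cells carrying TRHR. Test compounds were added 5 min ahead of a 1 nM TRH challenge.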

A short description of assay [10]: qHTS assay to identify small molecule agonists of the estrogen receptor alpha (ER-alpha) signaling pathway in the presence of an antagonist - cell viability counter screen (AID 1259386).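 Also: cells exposed to compounds for 22 h at 37 °C before the viability read; nearly all actives have a fitted effect of over 30% in size.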 Also: potency is read from the fitted curve at half-maximal effect. A digest of the protocol:
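VM7Luc4E2, stripped-serum pre-culture 5 d; 24hr plating; +ICI-182,780 10.0nM final; cpds 15 conc, 22hr, 37C/5% CO2; CellTiter-Fluor added at 21hr, fluorescence 1hr later.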

A number with no mark means an inactive call. Results filed as inconclusive are left out. Calls of active or inactive are those of the source. Unless noted, calls follow the shape of the dose curve; as a rule, active = well fitted curve in the direction sought with a large enough effect in the repeat runs; inconclusive = weak or mixed curves; inactive = no such curve, though single readings can be large; an effect the other way counts as inactive or inconclusive.

Sequence of Thyrotropin-releasing hormone receptor (Homo sapiens) (P34981 whole entry, looked up): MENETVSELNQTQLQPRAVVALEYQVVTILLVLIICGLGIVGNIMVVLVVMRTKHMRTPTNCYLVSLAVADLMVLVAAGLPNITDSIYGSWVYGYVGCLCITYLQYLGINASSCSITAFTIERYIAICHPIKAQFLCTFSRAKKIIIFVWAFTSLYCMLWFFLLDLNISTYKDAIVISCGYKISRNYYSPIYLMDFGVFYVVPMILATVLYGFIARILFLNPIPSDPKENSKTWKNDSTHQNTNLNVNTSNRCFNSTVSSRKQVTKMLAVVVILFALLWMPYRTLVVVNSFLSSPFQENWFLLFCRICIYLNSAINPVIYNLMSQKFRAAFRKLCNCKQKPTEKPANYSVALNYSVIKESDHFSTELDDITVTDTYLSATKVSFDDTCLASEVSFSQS
Sequence of Progesterone receptor (Homo sapiens) (P06401 whole entry, looked up): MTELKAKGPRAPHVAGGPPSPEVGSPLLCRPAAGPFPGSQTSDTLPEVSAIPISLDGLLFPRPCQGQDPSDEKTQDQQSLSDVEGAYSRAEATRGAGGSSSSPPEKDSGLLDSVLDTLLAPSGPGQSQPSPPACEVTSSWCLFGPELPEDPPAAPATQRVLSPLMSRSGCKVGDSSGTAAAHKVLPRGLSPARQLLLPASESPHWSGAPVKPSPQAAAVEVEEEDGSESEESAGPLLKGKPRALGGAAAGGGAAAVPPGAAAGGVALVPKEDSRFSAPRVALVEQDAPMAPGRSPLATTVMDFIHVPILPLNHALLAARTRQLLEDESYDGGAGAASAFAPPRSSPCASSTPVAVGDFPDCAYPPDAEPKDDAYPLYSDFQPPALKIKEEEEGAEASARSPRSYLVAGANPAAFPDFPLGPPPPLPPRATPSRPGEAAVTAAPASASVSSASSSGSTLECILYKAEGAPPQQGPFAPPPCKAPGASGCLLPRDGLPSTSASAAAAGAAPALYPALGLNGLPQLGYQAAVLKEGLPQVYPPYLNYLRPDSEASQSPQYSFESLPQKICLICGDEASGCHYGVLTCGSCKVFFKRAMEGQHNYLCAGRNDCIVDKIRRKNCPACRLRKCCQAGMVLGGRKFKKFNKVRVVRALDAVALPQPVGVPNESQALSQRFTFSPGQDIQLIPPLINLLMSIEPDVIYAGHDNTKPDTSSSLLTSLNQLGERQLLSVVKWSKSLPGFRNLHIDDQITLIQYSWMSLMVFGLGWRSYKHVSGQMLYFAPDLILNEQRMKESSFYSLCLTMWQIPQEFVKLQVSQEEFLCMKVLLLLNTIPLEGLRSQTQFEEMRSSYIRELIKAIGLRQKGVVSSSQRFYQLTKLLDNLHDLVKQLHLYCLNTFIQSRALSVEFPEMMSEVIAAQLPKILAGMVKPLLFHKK

Take `CCCCCCCCCCCCSC#N`: the Potency entry in assay [1], in assay [2], in [3], in assay [4] and in [5] was “inactive” in each case. Moreover, the outcome in assay [6], in assay [7] and in [8] was inactive.

Take `CCCC(=O)OCc1ccccc1`: the Potency entry in assay [1], in assay [2], in assay [3], in assay [4] and in [5] was “inactive” in each case. Further, the compound was called inactive in [6], in assay [7], in assay [8] and in assay [9].

`CC(=O)Oc1cccc2c1C(=O)c1c(OC(C)=O)cc(C(=O)O)cc1C2=O`: the Potency entry in assay [1] is “inactive”. The Potency in assay [10] was 29.8 µM (active). For the same compound, the compound was classed as inactive in assay [6], in assay [7] and in assay [9].

In the case of `Cc1c(Cl)cccc1Nc1ccccc1C(=O)O`, the Potency entry in assay [1], in assay [10], in [2] and in assay [4] was “inactive” throughout. Further, the compound was classed as inactive in [6], in [7] and in assay [9].

For `Cc1ccccc1CCO`, the Potency entry in [1], in assay [2], in [3], in assay [4] and in assay [5] was “inactive” each time. The result in assay [6], in assay [7], in assay [8] and in assay [9] was inactive.

On to `O=C1CCCN1CCO`, for which the Potency entry in assay [1], in assay [10] and in assay [2] was “inactive” in each case. Also, the outcome in assay [7], in [8] and in [9] was inactive.

In the case of `C[C@H]1C[C@H]2[C@@H]3CCC4=CC(=O)C=C[C@]4(C)[C@@]3(F)[C@@H](O)C[C@]2(C)[C@@]1(O)C(=O)COP(=O)(O)O`, the Potency entry in assay [1], in assay [10] and in [2] was “inactive” throughout. Besides, the outcome in [6], in [7] and in assay [8] was inactive.

With `O=Cc1ccc(Cl)c([N+](=O)[O-])c1`, the Potency result in [1] and in assay [10] was “inactive” in each case. In addition, the result in assay [6], in [7], in assay [8] and in assay [9] was inactive.

With `CC(C)CCCCCOC(=O)CS`, the Potency result in assay [1], in assay [10], in assay [2] and in assay [4] was “inactive” throughout. The call in assay [7] and in assay [8] was inactive.

Consider `CCc1c(C)[nH]c2c1C(=O)C(CN1CCOCC1)CC2` (stereo unspecified), for which the Potency entry in [1], in assay [2], in assay [3] and in assay [4] was “inactive” throughout. For the same compound, the compound was called inactive in assay [6], in assay [7], in assay [8] and in assay [9].

For `O=C(O)COCC(=O)O`, the Potency entry in assay [1], in assay [2] and in [3] was “inactive” each time. Moreover, the outcome in assay [6], in assay [7], in [8] and in assay [9] was inactive.

On to `CCN(CC)CC(=O)OCC(=O)[C@@]1(O)CC[C@H]2[C@@H]3CCC4=CC(=O)CC[C@]4(C)[C@H]3[C@@H](O)C[C@@]21C`, for which the Potency entry in assay [1], in assay [4] and in [5] was “inactive” in each case. Moreover, the result in assay [6], in assay [7], in assay [8] and in assay [9] was inactive.

Turning to `CCOc1cc(OCC)c(C(C)=O)cc1OCC`, the Potency entry in assay [1], in assay [2], in assay [4] and in assay [5] was “inactive” in each case. Further, the outcome in assay [6], in assay [7], in assay [8] and in assay [9] was inactive.

Take `O=P(c1ccccc1)(c1ccccc1)c1ccccc1`: the Potency entry in assay [1], in [2], in assay [3] and in [5] was “inactive” throughout. The result in assay [6], in assay [7] and in assay [8] was inactive.

As for `COc1ccc(/C=C/S(=O)(=O)NC(=O)c2ccc(C)cc2Cl)cc1`, the Potency result in assay [1] and in [2] was “inactive” each time. Further, the compound was called inactive in assay [6], in [7] and in assay [8].

In the case of `Sc1nc(S)nc(S)n1`, the Potency result in [1], in assay [2], in assay [3] and in [5] was “inactive” throughout. The call in assay [6], in assay [7], in assay [8] and in assay [9] was inactive.

For the compound `CC(COc1ccccc1)NC(C)C(O)c1ccc(O)cc1` (stereo unspecified), the Potency entry in assay [1], in [2], in assay [3] and in assay [5] was “inactive” in each case. Besides, the call in assay [6], in [7], in [8] and in assay [9] was inactive.

As for `CNc1ccccc1`, the Potency entry in assay [10], in assay [2], in [3], in [4] and in [5] was “inactive” throughout. For the same compound, the outcome in assay [6], in assay [7] and in assay [8] was inactive.

As to `CCn1nc(Cc2ccccc2)cc1C1CCN(C[C@H]2C[C@H](N(C)[C@@H](C(=O)O)C(C)C)C[C@@H]2c2cccc(F)c2)CC1`, the Potency result in [1], in assay [4] and in assay [5] was “inactive” each time. The compound was called inactive in assay [7] and in assay [9].

As for `CCCCCCCCOCCCN`, the Potency entry in assay [1], in [2], in [3] and in assay [4] was “inactive” throughout. The call in assay [6], in assay [7], in [8] and in [9] was inactive.

`CC1=C(C)C(=O)C(CCCCC#CCCCC#CCO)=C(C)C1=O`: the Potency entry in [1] and in assay [2] was “inactive” each time. Further, the outcome in assay [6], in assay [7] and in [8] was inactive.

Turning to `CC1=C(C)C(=O)C(C(CCCCCC(=O)O)c2ccccc2)=C(C)C1=O` (stereo unspecified), the Potency entry in assay [10], in [2], in [3], in assay [4] and in [5] was “inactive” each time. Besides, the outcome in assay [7] and in assay [9] was inactive.

Regarding `N#CCCCC(C#N)CCC#N` (stereo unspecified), the Potency entry in assay [1], in assay [2], in [3] and in assay [5] was “inactive” in each case. In addition, the compound was called inactive in assay [6], in [7] and in [8].

For the compound `O=C(C1CCCCC1)N1CC(=O)N2CCCc3ccccc3C2C1` (stereo unspecified), the Potency entry in assay [10], in assay [2], in [3] and in assay [4] was “inactive” in each case. The compound was classed as inactive in assay [6] and in assay [7].

With `CC(=O)c1ccc(Cl)c(Cl)c1Cl`, the Potency entry in assay [1], in assay [4] and in [5] was “inactive” in each case. For the same compound, the result in assay [6], in assay [7], in assay [8] and in assay [9] was inactive.

Take `C=Cc1ccc(C=C)cc1`: the Potency entry in assay [1], in assay [2] and in [5] was “inactive” throughout. Further, the outcome in assay [6], in assay [7], in assay [8] and in assay [9] was inactive.

For the compound `CCCCCCCCCC(C)C=O` (stereo unspecified), the Potency entry in assay [1], in assay [2], in assay [3] and in assay [4] was “inactive” each time. Further, in [5], the Potency is 43.3 µM (active). Moreover, the compound was called inactive in assay [6], in assay [7], in [8] and in assay [9].

With `CC(C)NC(=O)c1ccccc1N`, in [1], the Potency result was “inactive”. The result in assay [6], in assay [7] and in assay [8] was inactive.

On to `CC(C)C/C=C(\C=O)c1ccccc1`, for which the Potency result in assay [1], in [2], in assay [3] and in [4] was “inactive” in each case. In addition, the outcome in assay [6], in assay [7], in assay [8] and in [9] was inactive.
